Screening results as filed in PubChem.
Compounds with a hit are over-represented: about 2.3% of the library has one in this group of screens.
Jurkat NFkB inh: inhibitors of the PMA/ionomycin-induced NF-kB reporter in Jurkat cells; inhibition, % at 4 µM; PMA/ionomycin-induced NF-kB luciferase reporter, luminescence; AID 435003; 330,000 tested, 0.53% active; in the data active = inhibition above about 50%
aSyn 5UTR inh: MLPCN primary screen, SNCA 5' untranslated region. alpha-synuclein 5'UTR reporter, inhibitor activity. inhibition, % (tested at 7.5 µM). 300,000 tested, 0.82% active. AID 1813; in the data active = inhibition above about 60%;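 also: H4 neuroglioblastoma cells stably carrying SNCA 5'UTR luciferase fusion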
Shn3 inh set2: inhibitors of Schnurri-3 3'UTR reporter in osteoblasts | AID 588674 | Clone20 osteoblast Shn3 3'UTR firefly luciferase, 24 h | 360,000 tested, 0.52% active | inhibition, % at 12.5 µM;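 active = mean inhibition of at least 75% with every replicate also reaching 75%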
TAG inh: inhibitors of triacylglycerol accumulation | inhibition, % at 12.5 µM | 230,000 tested, 0.66% active | H9c2 cells, Nile Red lipid (TAG) fluorescence; cells loaded with 200 µM oleic acid;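 active = pattern-corrected inhibition of lipid staining of at least 50% with the nuclear-stain viability signal not falling by more than 50%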
697 NFkB inh: inhibitors of the PMA/ionomycin-induced NF-kB reporter in 697 B cells; 697 B-cell NF-kB luciferase reporter, 16 h; inhibition, % at 4 µM; 330,000 tested, 0.33% active; in the data active = inhibition above about 35%
Gli-Sufu block: antagonists of Gli-Sufu signaling | inhibition, % at 5 µM | 340,000 tested, 0.74% active | AID 588413 | Sufu-KO-LIGHT fibroblasts, Gli luciferase reporter luminescence;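 active = inhibition above about 55%, limit read from the data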
Jurkat NFkB conf: inhibitors of the PMA/ionomycin-induced NF-kB reporter in Jurkat cells, retest; shares compounds with Jurkat NFkB inh; Jurkat NF-kB luciferase, 16 h; inhibition, % at 4 µM; 2,700 tested, 27% active; AID 435020;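 active = inhibition reaching about 45% at 4 µM in either replicate, limit read from the data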
Numbers stand for hits; n = inactive; x = no result shown.

SMILES	Jurkat NFkB inh	aSyn 5UTR inh	Shn3 inh set2	TAG inh	697 NFkB inh	Gli-Sufu block	Jurkat NFkB conf
COc1ccc2oc(=N)c(C(=O)Nc3ccccc3Cl)cc2c1	n	n	n	x	n	n	n
O=C(COc1ccc([N+](=O)[O-])cc1)Nc1cc(C(=O)O)cc(C(=O)O)c1	n	n	n	x	n	n	x
CN(C)c1ccc(C=c2c3ccccc3n3c2c2ccccc2[n+]3C)cc1	x	x	92.6	n	x	n	x
O=C1/C(=C/c2cccc([N+](=O)[O-])c2)CCc2ccccc21	n	n	n	x	n	n	x
COc1ccccc1C(=O)Nc1nc2ccccc2s1	62	109	n	n	n	67	71
CN1CCN(C(=O)c2cc(C(C)(C)C)cc(C(C)(C)C)c2)CC1	n	n	n	n	n	n	x
C/C(=N\N=C(N)N)c1cccc(Cl)c1	n	n	n	n	n	n	x
Cc1ccc(NC(=S)N(Cc2ccccc2)C(C)C)cc1	n	n	n	n	n	n	x
COc1ccc(/C(C)=N\NC(=O)c2ccc3c(c2)OCO3)cc1OC	n	n	x	x	n	x	x
COc1ccc(OC)c(Nc2cc(C)nc3ccccc23)c1	67	n	n	n	n	n	n
Cc1ccc(NC(CC(=O)c2ccccc2)c2ccc(F)cc2)cc1 (stereo not drawn)	n	n	n	x	n	n	x
COc1cc(/C=C/c2[nH]c(=O)[nH]c(=O)c2[N+](=O)[O-])cc([N+](=O)[O-])c1O	n	n	n	x	n	n	x
CC1CCCCC1NC(=O)Cn1c(=O)oc2cc(S(=O)(=O)N3CCCC3)ccc21 (stereo not drawn)	n	n	n	n	n	n	x
COc1ccc(OCC(=O)Nc2nnc(C)s2)cc1	n	n	n	n	n	n	x
COc1ccc(CNCC(O)(c2ccccc2)c2ccccc2)cc1	n	n	n	x	n	n	x
O=C(NCc1ccc2c(c1)OCO2)c1ccc(S(=O)(=O)N2CCCCC2)cc1	n	n	n	n	n	n	x
COc1ccc(-n2nc(C(=O)NCC(=O)Nc3cc(OC)c(OC)c(OC)c3)c3ccccc3c2=O)cc1OC	57	n	n	x	n	n	n
CCc1ccc(Nc2ncc3c(n2)CC(C)CC3=O)cc1 (stereo not drawn)	n	n	n	n	n	n	n
O=C1OC(c2ccccc2)C(O)=C1c1ccccc1 (stereo not drawn)	x	x	n	n	x	n	x
CC(=O)O[C@H]1C(=O)[C@@]2(C)C([C@H](OC(=O)c3ccccc3)[C@]3(O)C[C@H](OC(=O)[C@H](O)[C@@H](NC(=O)c4ccccc4)c4ccccc4)C(C)=C1C3(C)C)[C@]1(OC(C)=O)CO[C@@H]1C[C@H]2O (stereo partly drawn)	67.1	101.7	n	x	n	n	69.8
CN(C)CCCNc1nc2cc(-c3ccsc3)sc2c(=O)n1C	x	x	n	n	x	x	x
CCc1cccc(CC)c1NC(=O)COC(=O)/C(C#N)=C/c1ccc(OC)cc1	n	n	n	x	n	n	x
Cn1c(=NC(=O)c2cccc([N+](=O)[O-])c2)sc2ccccc21	n	n	n	n	n	n	n
COc1ccccc1-c1nnc(NC(=O)c2ccc3c(c2)OCO3)s1	57	n	n	n	n	n	n
Cc1cccc(C)c1Nc1nnc(SCc2cc([N+](=O)[O-])cc3c2OCOC3)s1	n	n	n	x	n	n	x
SMILES	Jurkat NFkB inh	aSyn 5UTR inh	Shn3 inh set2	TAG inh	697 NFkB inh	Gli-Sufu block	Jurkat NFkB conf
O=C(c1cc(COc2ccc3ncccc3c2)on1)N1CCC[C@H]1CO	n	n	n	n	n	n	x
O=[N+]([O-])c1cc(O)c2ncccc2c1	n	70.1	x	x	n	67.2	x
CCN(CC)CCCCNc1ncc2cc(-c3cc(OC)cc(OC)c3)c(NC(=O)NC(C)(C)C)nc2n1	75	n	n	n	n	n	n
Cc1ccc(S(=O)(=O)/C(C#N)=C/c2c(N3CCN(Cc4ccccc4)CC3)nc3ccccn3c2=O)cc1	n	n	n	x	n	n	x
Fc1ccc(Nc2nc(N3CCOCC3)nc(N3CCOCC3)n2)cc1	n	n	n	x	n	n	x
Oc1ccc(Cl)cc1-c1cc(-c2cccc(Br)c2)n[nH]1	n	n	n	x	n	n	x
Cc1cnc(C(=O)OCC(=O)Nc2cccc(S(=O)(=O)N3CCCCC3)c2)cn1	n	n	n	x	n	n	x
[O-][n+]1onc2c1CCc1c-2nn(-c2ccccc2Cl)[n+]1[O-]	59	n	n	x	n	n	n
Cc1ccc(C(=O)Sc2cccccc2=O)cc1	90	n	96	x	n	75	n
CCOc1cc(CNCC(C)C)cc(Cl)c1OCc1ccccc1	n	n	n	n	n	n	x
N/C(=N\OC(=O)c1ccc(Cl)cc1)c1ccn[nH]1	n	n	n	n	n	n	n
Clc1ccc2nc3c4ccccc4cnn3c2c1	n	n	n	n	n	n	n
CC(C)CNc1ncnc2c1ncn2[C@H]1CN(Cc2ccco2)C[C@@H](CO)O1	x	x	n	n	x	x	x
Cc1ccc2nc(CSc3nnc4ccccn34)cc(=O)n2c1	n	n	n	n	n	n	x
COc1ccc(OC)c(Nc2cc(-c3ccccc3)nc(N)n2)c1	56	68	x	x	n	n	n
CCOC(=O)c1c(-c2ccc(-c3ccccc3)cc2)csc1NC(=O)CNCCN(C)C	52	101	n	x	n	n	n
CC(C)c1c(C(=O)N/N=C/c2c[nH]c3ccccc23)nnn1-c1nonc1N	n	n	n	x	n	n	x
O=C(Oc1c(-c2ccccc2)c(=O)n2c3c(cccc13)CC2)c1cccc([N+](=O)[O-])c1	n	77.3	n	n	n	n	x
Nc1ccc(C(=O)Nc2nc3ccccc3s2)cc1	n	n	n	n	n	n	n
O=C1NC[C@H](c2ccccc2)N(CC2CCCCC2)C1=O	n	n	n	n	n	n	x
CCc1ccc(NC(=O)CSC2=C(C#N)C(c3ccco3)C3=C(CCCC3=O)N2)cc1 (stereo not drawn)	n	n	n	n	n	n	x
COc1ccc(-n2nc(C(=O)NCC(=O)Nc3cc(OC)c(OC)c(OC)c3)c3ccccc3c2=O)cc1	n	n	n	x	n	n	x
COC(=O)c1ccc(NC(=O)Cn2c(-c3nonc3N)nc3ccccc32)cc1	n	n	n	n	n	n	x
Cc1ccc2c(c1)-c1nc3ccccc3cc1C2=NC1CCCCC1	x	x	n	n	x	n	x
CCN(CC)c1ccc2nc3ccc(N)cc3[n+](-c3ccccc3)c2c1	82.8	x	90.3	n	n	92.5	68.4
SMILES	Jurkat NFkB inh	aSyn 5UTR inh	Shn3 inh set2	TAG inh	697 NFkB inh	Gli-Sufu block	Jurkat NFkB conf
Cc1nc(Nc2nc3ccccc3o2)nc2c1CCC2	n	71	n	x	n	n	x
c1ccc(-c2cccc(-c3ccccn3)n2)nc1	92	77	88	x	n	85	83
Cc1ccc(-c2cc(-c3ccc(F)cc3)nc(N)c2C#N)o1	n	62.7	n	x	n	n	x
Oc1ccccc1-c1cc(-c2cccc(F)c2)n[nH]1	n	n	n	x	n	n	n
CCOC(=O)C1CCN(C(=O)c2cc3c(C)cc(C)cc3[nH]2)CC1	n	n	n	x	n	n	x
COc1ccc(Cl)cc1Nc1cc(C)nc2ccccc12	54	n	n	n	n	n	n
COc1ccc(NC(=O)C(=O)NCCC2CCCCN2S(=O)(=O)c2cccs2)cc1 (stereo not drawn)	61	n	n	n	n	n	n
